The record followed here is the supplement of paper PMC7156485.

Common to all, as to conditions: concentration: 10 µM; 24 h
Test [1] relates to HCC1569. The experiment in a line: cell number relative to DMSO (% of DMSO); higher = more cells (less growth inhibition / toxicity). In short, it runs like this:
(§1)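 Cell number or H1.0 nuclear intensity appears as percent of the plate control, based on the median of replicates. Measurements came from HCC1569 and TDF cells exposed in triplicate to compounds at 10 µM for 24 h at 37 °C, then imaged in six fields per well at ×10. Positional effects were smoothed out of HCC1569 values.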

Test [2] concerns TDF. Described as above. In short, it runs like this:
as §1

The test system of test [3] is TDF. Description: H1.0 immunofluorescence intensity relative to DMSO (% of DMSO); higher = stronger H1.0 induction, active = 120 or more. In short, it runs like this:
as §1

The test system of test [4] is HCC1569. The experiment in a line: H1.0 immunofluorescence intensity relative to DMSO (% of DMSO); higher = stronger H1.0 induction, active = 140 or more. In short, it runs like this:
as §1
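Wherever H1.0 immunofluorescence intensity relative to DMSO is given: TDF is a line of transformed human dermal fibroblasts of mesenchymal origin.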
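Wherever cell number relative to DMSO is given: TDF denotes transformed human dermal fibroblasts of mesenchymal origin.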

On to `CCCC(C)(COC(N)=O)COC(=O)NC(C)C` (stereo not given) [Carisoprodol], for which the cell number with HCC1569 [1] stood at 97.4; in the test on TDF [2], 90.8. Further, the results for the H1.0 immunofluorescence intensity in the test on TDF [3] and in the test with HCC1569 [4] were 99.6 (inactive) and 106 (inactive), respectively.

On to `Clc1ccc(C2CC3CCC2N3)cn1` (racemic), for which the cell number in the test on HCC1569 [1] came to 102; with TDF [2] it was 96.3. Moreover, the H1.0 immunofluorescence intensity in the test with TDF [3] was 90.6 (inactive); with HCC1569 [4], 81.4 (inactive).

With `C[Se]CC(N)C(=O)O.Cl` (stereo not given) [Se-(methyl)selenocysteine hydrochloride], the figures for the cell number in the test with HCC1569 [1] and in the test on TDF [2] were 99.6 and 90.3, respectively. Besides, the H1.0 immunofluorescence intensity was 99 (inactive) in the test with TDF [3] and 98.1 (inactive) with HCC1569 [4].

As to `COc1cc2c3cc1Oc1c(OO)c(OC)cc4c1C(Cc1ccc(cc1)Oc1cc(ccc1O)CC3N(C)CC2)N(C)CC4.O=S(=O)(O)O` (stereo not given) [Oxyacanthine sulfate], the cell number was found to be 55.6 in the test with HCC1569 [1] and 11.7 in the test on TDF [2]. Further, the H1.0 immunofluorescence intensity is 186 (active) in the test on TDF [3] and 148 (active) with HCC1569 [4].

Regarding `O=C(O)c1cc[c]([Hg][Cl])cc1` [4-Chloromercuribenzoic acid], the cell number in the test on HCC1569 [1] was determined as 102; with TDF [2], 111. Moreover, the H1.0 immunofluorescence intensity was 91.8 (inactive) with TDF [3] and 92.6 (inactive) in the test on HCC1569 [4].

Regarding `CCCCCC(C=CC=CCCCCCCCC(=O)O)OO` (stereo not given), the cell number with HCC1569 [1] turned out to be 99.9; in the test on TDF [2] it was 108. Besides, the figures for the H1.0 immunofluorescence intensity with TDF [3] and in the test with HCC1569 [4] were 99.2 (inactive) and 94.4 (inactive), respectively.

Turning to `O=P1(NCCCl)OCCCN1CCCl` (stereo not given) [Ifosfamide], the cell number was 103 in the test on HCC1569 [1] and 105 in the test with TDF [2]. The H1.0 immunofluorescence intensity is 97.2 (inactive) in the test on TDF [3] and 112 (inactive) in the test with HCC1569 [4].

On to `Br.CCCN(CCC)C1CCc2cccc(O)c2C1` (stereo not drawn) [R-(+)-8-Hydroxy-DPAT hydrobromide], for which the cell number was 99.2 with HCC1569 [1] and 90.1 with TDF [2]. Further, the H1.0 immunofluorescence intensity in the test with TDF [3] was 105 (inactive); in the test on HCC1569 [4], 96.5 (inactive).

As to `O=C(Oc1ccc([N+](=O)[O-])cc1)N1CCN(Cc2cccc(Oc3ccccc3)c2)CC1` [4-nitrophenyl 4-(3-phenoxybenzyl)-1-piperazinecarboxylate], the cell number in the test on HCC1569 [1] turned out to be 97.4; in the test with TDF [2] it was 104. The H1.0 immunofluorescence intensity with TDF [3] was 101 (inactive); with HCC1569 [4], 105 (inactive).

Turning to `COc1cc(C2c3cc4c(cc3C(O)C3COC(=O)C23)OCO4)cc(OC)c1OC` (stereo not given) [Picropodophyllin], the cell number stood at 58.3 in the test with HCC1569 [1] and 10.9 in the test with TDF [2]. The H1.0 immunofluorescence intensity in the test on TDF [3] was 165 (active); in the test with HCC1569 [4], 128 (inactive).
